Several values for one entry are separate records, joined by “and”; a condition that tells them apart may be missing. Identical values can stand only once. Compounds without any hit were thinned out: in the full panel of roughly 83,000, 20% have a hit.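 96-well plates, one dose, 48 hours. Percent growth reported; active if below 10.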 Activity calls are given as the source filed them.
These compounds were tested on MDA-MB-468 breast (assay: NCI-60 one-dose screen, 48 h (100 = growth as untreated, 0 = no growth, -100 = all killed)). Conditions: 10 µM unless noted.

Row | SMILES | growth
1 | COC(=O)[C@@H](C)C[C@H](Cc1ccccc1)NC(=O)c1csc([C@@H](C[C@H](C(C)C)N(C)C(=O)C2(NC(=O)[C@H]3CCCCN3C)CCC2)OC(C)=O)n1 | 7.04% (active)
2 | Brc1ccc2c(c1)c(-c1nc(-c3c[nH]c4ncccc34)cs1)cn2CCN1CCCCC1 | 79.2% (inactive)
3 | O=[N+]([O-])c1cc([N+](=O)[O-])c(Cl)c(Cl)c1Cl | -57.3% (active)
4 | CNC(=O)O/N=C(\SC)C(=O)N(C)C | 116% (inactive)
5 | N#CC1c2ccccc2C=CN1C(=O)c1ccc(N(CCCl)CCCl)cc1 (centres undefined) | 79.7% (inactive)
6 | CCOC(=O)[C@@H](C)C[C@H](Cc1ccccc1)NC(=O)c1csc([C@@H](C[C@H](C(C)C)N(C)C(=O)[C@@H](NC(=O)[C@H]2CCCCN2C)C(C)(C)C)OC(C)=O)n1 | 10.7% (inactive)
7 | N#CCCc1ccccc1 | 101% (inactive)
8 | CC(=O)[O][Hg][c]1c(N)c(C)cc(C)c1F | -26.7% (active)
9 | COc1cc2c(cc1OC)[C@@H]1N(CC2)C(=O)c2ccccc2[C@@]1(C)C(=O)O | 103% (inactive)
10 | C/C=C/CC(C)C(O)[C@H](NC(=O)[C@@H]1CCCN1C(=O)C(C)(C)NC(=O)CCCCCCC)C(=O)N[C@@](C)(CC)C(=O)N[C@@H](CCC(N)=O)C(=O)N[C@H](CCC(N)=O)C(=O)NC(C)(C)C(=O)NC(C)(C)C(=O)N[C@@H](CCC(N)=O)C(=O)N[C@H](CC(C)C)C(=O)N[C@H](CO)CC(C)C (some centres undefined) | 106% (inactive) and -55.5% (active)
11 | Cc1cc(Br)c([N+](=O)[O-])cc1[N+](=O)[O-] | 58.4% (inactive)
12 | C/C(=C\c1ccn(-c2ccc(N)c(C(F)(F)F)c2)n1)[C@@H]1C[C@@H]2O[C@]2(C)CCC[C@H](C)[C@H](O)[C@@H](C)C(=O)C(C)(C)[C@@H](O)CC(=O)O1 | 4.12% (active)
13 | NC(CCl)CCl | 96.8% (inactive)
14 | COc1cc(NCCCN=C(N)N)c2ncccc2c1 | -37.1% (active)
15 | CN1CCC2(CC1)C(C#N)C(=O)NC(=O)C2C#N (centres undefined) | 102% (inactive)
16 | C[Se]/C=C1/C(=O)N(c2c(Cl)cccc2Cl)c2ccccc21 | -6.67% (active)
17 | COC[CH2][Hg][C]#[C][Hg][CH2]COC | 110% (inactive)
18 | COc1ccc2c(ccc3oc([N+](=O)[O-])cc32)c1 | -57.8% (active)
19 | CCN1C(=O)C(=C/C=C/c2ccccc2)C(=O)N(CC)C1=O | 93.1% (inactive)
20 | CCCCCCCCCCCCCC[P+](CCCCCC)(CCCCCC)CCCCCC | -88.3% (active)

Row | SMILES | growth
21 | CNC(=O)Oc1cccc(OC)c1 | 106% (inactive)
22 | O=C(N/N=C/c1ccc([N+](=O)[O-])o1)c1cc([N+](=O)[O-])cc([N+](=O)[O-])c1O | 92.1% (inactive)
23 | CCCCCC1(CCBr)C(=O)NC(=O)NC1=O | 103% (inactive)
24 | COc1cc2c(c(OC)c1OC)-c1ccc([O-])c(=O)cc1[C@@H](NC(C)=O)CC2.COc1cc2c(c(OC)c1OC)-c1ccc([O-])c(=O)cc1[C@@H](NC(C)=O)CC2.[Cu+2] | 2.02% (active)
25 | O=NNc1ccccn1 | 78.5% (inactive)
26 | Cc1cccc(N(C)c2cccc3c2C(=O)[Se]C3)c1C | 16.9% (inactive)
27 | C/C(=C\c1ccn(-c2ccc(N)cc2C(F)(F)F)n1)[C@@H]1C[C@@H]2O[C@]2(C)CCC[C@H](C)[C@H](O)[C@@H](C)C(=O)C(C)(C)[C@@H](O)CC(=O)O1 | 28.6% (inactive)
28 | Cc1c(C)c(N)c(C)c(C)c1N | 61.7% (inactive)
29 | CCOC(=O)c1cncn1C(C)c1ccccc1 (centres undefined) | 97.6% (inactive)
30 | CO[C@@H]([CH2][Hg][S]C#N)[C@@H]([CH2][Hg][S]C#N)OC | 98.3% (inactive)
31 | COc1cc([C@@H]2c3cc4c(cc3[C@H](OC(C)=O)[C@H]3COC(=O)[C@H]23)OCO4)cc(OC)c1OC | 44.6% (inactive)
32 | Cn1cccc1C1CC(=O)N(CCC[Se]C#N)C1=O (centres undefined) | 13.6% (inactive)
33 | Fc1c[c-]c(-c2ccccn2)c(F)c1.[CH3-].[Pt+2].c1ccc([PH+](c2ccccc2)c2ccccn2)cc1 | -21.7% (active)
34 | CC[C@H](C)[C@H](NC(=O)[C@H]1CCCCN1C)C(=O)N(C)[C@H](CCc1nc(C(=O)N[C@@H](Cc2ccccc2)C[C@H](C)C(=O)OC)cs1)C(C)C | 35% (inactive)
35 | CC[C@H](C)[C@H](NC(=O)C12CC(NC(C)=O)(C1)C2)C(=O)N(C)[C@H](C[C@@H](OC(C)=O)c1nc(C(=O)N[C@@H](Cc2ccccc2)C[C@H](C)C(=O)OC)cs1)C(C)C | 5.12% (active)
36 | COc1ccc2c(c1)c(-c1nc(-c3cn(C)c4ncccc34)cs1)cn2CCCCN1CCCCC1 | -2.69% (active)
37 | O=C(CC1(O)C(=O)N(Cc2ccccc2)c2ccccc21)c1ccc(C(=O)NCC2CCC3(CC2)OOC2(CCCCC2)OO3)cc1 (centres undefined) | -56.6% (active)
38 | Cc1cc(N=Nc2ccccc2C)ccc1N | 64.5% (inactive)
39 | CC(CC1CCCCC1)NCc1ccccc1 (centres undefined) | 102% (inactive)

— PubChem BioAssay (NCI)
